# Test results published in paper PMC7862700, “An all-to-all approach to the identification of sequence-specific readers for epigenetic DNA modifications on cytosine”.
# Experiments:
# Experiment in all cases: DAPPL (digital affinity profiling via proximity ligation, sequencing); 10 mM Tris-HCl pH 7.5, 50 mM NaCl, 1 mM DTT, 4% glycerol, room temperature, 30 min; GST-TFs on glutathione beads, 16-mer random dsDNA library, 0.1% formaldehyde crosslink after washing; high values mean tight binding
# FEV = target: T1, FEV (Homo sapiens, UniProt Q99581 1-238); conditions: protein: recombinant; tags: N-terminal GST; dsDNA, one strand shown
# T1 sequence: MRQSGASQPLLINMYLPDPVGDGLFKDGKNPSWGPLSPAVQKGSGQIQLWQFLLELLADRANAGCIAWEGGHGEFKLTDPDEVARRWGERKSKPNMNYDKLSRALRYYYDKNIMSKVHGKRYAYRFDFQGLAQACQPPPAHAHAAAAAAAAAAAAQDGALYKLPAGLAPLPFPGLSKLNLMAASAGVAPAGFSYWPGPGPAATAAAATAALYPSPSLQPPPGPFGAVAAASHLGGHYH
# Procedure, shortened: (§1)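 Binding signal is defined as a hexamer's read frequency for one factor over its frequency for the tag-only sample. To obtain reads, GST-fused human transcription factors were expressed in yeast, captured on glutathione beads, barcoded with DNA and pooled with that sample. Pools met 200 nmole of a 16-mer random double-stranded DNA library in Tris/NaCl/DTT/glycerol buffer for 30 min at room temperature before washing, 0.1% formaldehyde crosslinking, proximity ligation (BsaI/T4 ligase, 1 h, 37 °C), PCR and Illumina NextSeq500 sequencing.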
# ETV5 = ETV5 (Homo sapiens, UniProt P41161 1-510); conditions: protein: recombinant; tags: N-terminal GST; dsDNA, one strand shown
# ETV5, sequence (P41161 whole entry): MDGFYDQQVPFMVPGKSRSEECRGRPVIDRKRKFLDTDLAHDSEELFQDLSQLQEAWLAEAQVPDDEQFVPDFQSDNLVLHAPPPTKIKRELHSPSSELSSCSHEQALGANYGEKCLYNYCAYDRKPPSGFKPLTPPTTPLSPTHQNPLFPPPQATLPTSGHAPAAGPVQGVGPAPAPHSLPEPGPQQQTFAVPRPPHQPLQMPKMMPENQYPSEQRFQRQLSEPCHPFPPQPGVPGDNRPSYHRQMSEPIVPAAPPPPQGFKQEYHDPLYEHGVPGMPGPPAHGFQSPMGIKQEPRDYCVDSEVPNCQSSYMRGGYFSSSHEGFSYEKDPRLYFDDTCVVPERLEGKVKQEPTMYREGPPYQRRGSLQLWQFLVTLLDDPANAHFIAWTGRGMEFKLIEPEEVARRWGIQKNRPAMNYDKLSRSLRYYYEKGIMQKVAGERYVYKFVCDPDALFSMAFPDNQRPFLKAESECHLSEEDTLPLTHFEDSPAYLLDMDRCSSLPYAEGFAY
# Procedure, shortened: as §1
# HSF1 = HSF1 (Homo sapiens, UniProt Q00613 1-529); conditions: protein: recombinant; tags: N-terminal GST; chain copies: 3; dsDNA, one strand shown
# HSF1, sequence (Q00613 whole entry): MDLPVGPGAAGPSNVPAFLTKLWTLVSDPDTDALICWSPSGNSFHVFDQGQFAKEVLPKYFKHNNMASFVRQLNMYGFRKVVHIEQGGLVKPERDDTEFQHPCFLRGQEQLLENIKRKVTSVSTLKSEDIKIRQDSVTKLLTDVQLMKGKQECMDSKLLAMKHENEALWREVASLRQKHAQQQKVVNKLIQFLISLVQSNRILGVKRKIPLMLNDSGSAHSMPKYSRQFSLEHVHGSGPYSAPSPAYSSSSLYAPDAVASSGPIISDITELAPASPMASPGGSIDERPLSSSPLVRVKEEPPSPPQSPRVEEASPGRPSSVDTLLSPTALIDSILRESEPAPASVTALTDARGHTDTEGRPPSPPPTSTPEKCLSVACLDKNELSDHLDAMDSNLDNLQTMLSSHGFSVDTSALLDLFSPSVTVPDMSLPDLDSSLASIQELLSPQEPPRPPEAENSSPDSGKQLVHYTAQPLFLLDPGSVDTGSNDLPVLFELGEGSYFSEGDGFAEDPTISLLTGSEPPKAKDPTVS
# Procedure, shortened: as §1
# SPIC = target: T2, SPIC (Homo sapiens, UniProt Q8N5J4 1-248); conditions: protein: recombinant; tags: N-terminal GST; dsDNA, one strand shown
# T2 sequence: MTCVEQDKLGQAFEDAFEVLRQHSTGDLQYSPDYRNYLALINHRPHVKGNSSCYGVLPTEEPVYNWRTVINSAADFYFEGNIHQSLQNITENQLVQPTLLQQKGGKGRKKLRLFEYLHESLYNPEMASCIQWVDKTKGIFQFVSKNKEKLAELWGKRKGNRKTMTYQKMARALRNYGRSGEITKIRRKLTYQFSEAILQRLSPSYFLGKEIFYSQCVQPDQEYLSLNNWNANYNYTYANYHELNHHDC
# Procedure, shortened: as §1
# ELF4 = ELF4 (Homo sapiens, UniProt Q99607 1-663); conditions: protein: recombinant; tags: N-terminal GST; dsDNA, one strand shown
# ELF4, sequence (Q99607 whole entry): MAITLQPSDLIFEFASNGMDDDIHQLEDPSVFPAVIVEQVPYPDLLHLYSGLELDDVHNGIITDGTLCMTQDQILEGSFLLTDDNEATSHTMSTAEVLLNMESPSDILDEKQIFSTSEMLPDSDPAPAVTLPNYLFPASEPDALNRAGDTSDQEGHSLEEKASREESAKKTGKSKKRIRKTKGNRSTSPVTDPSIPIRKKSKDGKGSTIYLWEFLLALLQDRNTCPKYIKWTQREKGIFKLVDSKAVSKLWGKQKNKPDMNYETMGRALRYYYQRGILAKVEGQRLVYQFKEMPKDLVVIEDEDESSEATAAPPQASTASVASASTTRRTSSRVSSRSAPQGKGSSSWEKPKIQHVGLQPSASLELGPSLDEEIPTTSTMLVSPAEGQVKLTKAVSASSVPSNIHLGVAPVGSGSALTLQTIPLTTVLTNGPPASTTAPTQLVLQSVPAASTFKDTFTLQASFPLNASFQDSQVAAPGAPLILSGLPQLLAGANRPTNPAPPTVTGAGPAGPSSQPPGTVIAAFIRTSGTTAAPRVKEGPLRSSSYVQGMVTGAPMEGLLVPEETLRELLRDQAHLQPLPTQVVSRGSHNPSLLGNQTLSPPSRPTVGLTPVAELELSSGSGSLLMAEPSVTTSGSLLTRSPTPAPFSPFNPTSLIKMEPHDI
# Procedure, shortened: as §1
# ELK4 = target: T3, ELK4 (Homo sapiens, UniProt P28324-2 1-405); conditions: protein: recombinant; tags: N-terminal GST; dsDNA, one strand shown
# T3 sequence: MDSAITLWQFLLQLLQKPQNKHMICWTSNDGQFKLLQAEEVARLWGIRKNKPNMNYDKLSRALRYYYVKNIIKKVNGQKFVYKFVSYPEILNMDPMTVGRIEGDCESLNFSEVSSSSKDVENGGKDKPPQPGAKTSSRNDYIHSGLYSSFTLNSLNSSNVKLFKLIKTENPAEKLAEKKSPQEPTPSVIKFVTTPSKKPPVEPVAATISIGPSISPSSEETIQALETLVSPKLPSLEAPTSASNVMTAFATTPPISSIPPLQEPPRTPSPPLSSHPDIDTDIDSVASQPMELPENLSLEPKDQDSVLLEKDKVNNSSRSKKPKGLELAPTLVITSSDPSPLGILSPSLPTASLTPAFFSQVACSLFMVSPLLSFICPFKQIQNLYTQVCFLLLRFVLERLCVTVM
# Procedure, shortened: as §1
# ETV2 = target: T4, ETV2 (Homo sapiens, UniProt O00321 1-342); conditions: protein: recombinant; tags: N-terminal GST; dsDNA, one strand shown
# T4 sequence: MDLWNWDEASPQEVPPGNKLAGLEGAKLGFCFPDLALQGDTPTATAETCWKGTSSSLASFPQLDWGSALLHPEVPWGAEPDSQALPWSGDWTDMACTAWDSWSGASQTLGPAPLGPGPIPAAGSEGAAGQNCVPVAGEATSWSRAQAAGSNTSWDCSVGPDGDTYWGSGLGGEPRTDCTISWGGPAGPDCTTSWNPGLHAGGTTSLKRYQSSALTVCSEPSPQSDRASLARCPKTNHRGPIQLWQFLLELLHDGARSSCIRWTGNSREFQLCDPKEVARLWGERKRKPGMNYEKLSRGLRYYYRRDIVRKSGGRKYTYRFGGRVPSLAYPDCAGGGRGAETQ
# Procedure, shortened: as §1
# ELF3 = target: T5, ELF3 (Homo sapiens, UniProt P78545 1-371); conditions: protein: recombinant; tags: N-terminal GST; dsDNA, one strand shown
# T5 sequence: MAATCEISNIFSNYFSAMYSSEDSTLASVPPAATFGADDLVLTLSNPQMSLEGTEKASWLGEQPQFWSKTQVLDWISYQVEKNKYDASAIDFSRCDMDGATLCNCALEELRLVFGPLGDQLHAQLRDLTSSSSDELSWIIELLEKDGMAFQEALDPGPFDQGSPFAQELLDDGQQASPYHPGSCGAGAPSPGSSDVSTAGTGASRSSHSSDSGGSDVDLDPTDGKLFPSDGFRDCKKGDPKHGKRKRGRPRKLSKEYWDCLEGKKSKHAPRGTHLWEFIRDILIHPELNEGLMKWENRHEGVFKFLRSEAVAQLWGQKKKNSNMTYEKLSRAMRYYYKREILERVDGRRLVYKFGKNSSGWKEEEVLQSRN
# Procedure, shortened: as §1
# CRX = CRX (Homo sapiens, UniProt O43186 1-299); conditions: protein: recombinant; tags: N-terminal GST; dsDNA, one strand shown
# CRX, sequence (O43186 whole entry): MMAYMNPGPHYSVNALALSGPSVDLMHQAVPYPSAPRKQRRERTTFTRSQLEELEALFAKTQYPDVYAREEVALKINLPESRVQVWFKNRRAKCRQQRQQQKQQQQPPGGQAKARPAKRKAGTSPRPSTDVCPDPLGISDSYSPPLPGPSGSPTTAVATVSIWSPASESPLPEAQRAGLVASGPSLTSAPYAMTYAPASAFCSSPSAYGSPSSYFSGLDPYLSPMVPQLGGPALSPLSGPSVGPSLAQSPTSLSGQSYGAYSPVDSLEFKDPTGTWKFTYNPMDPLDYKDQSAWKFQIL
# Procedure, shortened: as §1
# ETV1 = ETV1 (Homo sapiens, UniProt P50549 1-477); conditions: protein: recombinant; tags: N-terminal GST; dsDNA, one strand shown
# ETV1, sequence (P50549 whole entry): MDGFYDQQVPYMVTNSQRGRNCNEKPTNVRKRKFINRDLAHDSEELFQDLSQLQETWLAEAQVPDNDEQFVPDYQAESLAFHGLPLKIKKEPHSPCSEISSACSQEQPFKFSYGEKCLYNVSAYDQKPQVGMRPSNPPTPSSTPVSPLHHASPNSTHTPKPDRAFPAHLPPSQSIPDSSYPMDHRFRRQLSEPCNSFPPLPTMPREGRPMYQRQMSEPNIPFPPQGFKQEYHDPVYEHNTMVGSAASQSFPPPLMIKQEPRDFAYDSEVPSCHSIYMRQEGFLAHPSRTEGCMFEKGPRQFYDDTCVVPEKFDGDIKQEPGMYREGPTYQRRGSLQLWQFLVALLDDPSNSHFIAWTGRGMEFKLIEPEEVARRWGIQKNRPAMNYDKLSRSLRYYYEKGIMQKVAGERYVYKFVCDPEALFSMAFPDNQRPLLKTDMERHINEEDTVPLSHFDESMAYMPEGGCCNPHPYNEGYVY
# Procedure, shortened: as §1
# ERF = target: T6, ERF (Homo sapiens, UniProt P50548 1-548); conditions: protein: recombinant; tags: N-terminal GST; dsDNA, one strand shown
# T6 sequence: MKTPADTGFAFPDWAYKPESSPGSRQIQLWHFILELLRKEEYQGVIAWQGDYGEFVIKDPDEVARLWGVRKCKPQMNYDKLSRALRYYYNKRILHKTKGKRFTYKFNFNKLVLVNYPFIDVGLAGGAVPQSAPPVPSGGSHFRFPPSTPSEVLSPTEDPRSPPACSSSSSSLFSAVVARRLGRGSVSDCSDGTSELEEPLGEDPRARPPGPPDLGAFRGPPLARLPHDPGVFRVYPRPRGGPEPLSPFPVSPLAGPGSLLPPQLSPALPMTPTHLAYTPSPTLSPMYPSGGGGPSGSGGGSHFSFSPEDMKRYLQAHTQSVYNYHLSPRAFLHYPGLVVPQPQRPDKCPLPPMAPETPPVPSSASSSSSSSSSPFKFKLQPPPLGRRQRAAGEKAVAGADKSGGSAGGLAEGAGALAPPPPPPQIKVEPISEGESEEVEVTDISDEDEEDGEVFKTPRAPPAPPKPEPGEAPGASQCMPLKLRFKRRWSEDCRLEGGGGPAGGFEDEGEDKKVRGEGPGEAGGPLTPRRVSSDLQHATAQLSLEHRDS
# Procedure, shortened: as §1
# ETV3L = target: T7, ETV3L (Homo sapiens, UniProt Q6ZN32 1-361); conditions: protein: recombinant; tags: N-terminal GST; dsDNA, one strand shown
# T7 sequence: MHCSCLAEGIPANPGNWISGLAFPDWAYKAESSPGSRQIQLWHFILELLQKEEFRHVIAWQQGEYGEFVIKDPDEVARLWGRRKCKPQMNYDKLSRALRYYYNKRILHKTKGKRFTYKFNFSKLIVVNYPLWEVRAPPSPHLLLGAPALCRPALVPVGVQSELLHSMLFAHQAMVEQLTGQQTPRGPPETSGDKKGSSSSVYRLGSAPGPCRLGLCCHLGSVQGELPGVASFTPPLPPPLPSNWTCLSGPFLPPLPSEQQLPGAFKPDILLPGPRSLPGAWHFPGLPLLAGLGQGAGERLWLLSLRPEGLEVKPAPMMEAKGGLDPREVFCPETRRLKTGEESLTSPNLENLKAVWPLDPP
# Procedure, shortened: as §1
# ETS2 = target: T8, ETS2 (Homo sapiens, UniProt P15036 1-469); conditions: protein: recombinant; tags: N-terminal GST; dsDNA, one strand shown
# T8 sequence: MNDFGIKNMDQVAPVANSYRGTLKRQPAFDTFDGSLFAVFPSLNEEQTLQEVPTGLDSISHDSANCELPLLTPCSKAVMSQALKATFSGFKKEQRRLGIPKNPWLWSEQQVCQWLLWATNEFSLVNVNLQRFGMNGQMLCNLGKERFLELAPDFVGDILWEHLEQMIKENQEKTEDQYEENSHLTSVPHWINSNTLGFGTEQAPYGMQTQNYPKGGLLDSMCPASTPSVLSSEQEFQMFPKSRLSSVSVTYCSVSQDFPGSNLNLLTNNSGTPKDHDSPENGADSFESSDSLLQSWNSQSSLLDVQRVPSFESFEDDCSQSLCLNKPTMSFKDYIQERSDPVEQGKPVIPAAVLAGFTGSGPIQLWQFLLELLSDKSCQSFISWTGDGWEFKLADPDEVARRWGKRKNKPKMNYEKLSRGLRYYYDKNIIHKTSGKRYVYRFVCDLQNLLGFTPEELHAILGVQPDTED
# Procedure, shortened: as §1
# SPDEF = target: T9, SPDEF (Homo sapiens, UniProt O95238 1-335); conditions: protein: recombinant; tags: N-terminal GST; dsDNA, one strand shown
# T9 sequence: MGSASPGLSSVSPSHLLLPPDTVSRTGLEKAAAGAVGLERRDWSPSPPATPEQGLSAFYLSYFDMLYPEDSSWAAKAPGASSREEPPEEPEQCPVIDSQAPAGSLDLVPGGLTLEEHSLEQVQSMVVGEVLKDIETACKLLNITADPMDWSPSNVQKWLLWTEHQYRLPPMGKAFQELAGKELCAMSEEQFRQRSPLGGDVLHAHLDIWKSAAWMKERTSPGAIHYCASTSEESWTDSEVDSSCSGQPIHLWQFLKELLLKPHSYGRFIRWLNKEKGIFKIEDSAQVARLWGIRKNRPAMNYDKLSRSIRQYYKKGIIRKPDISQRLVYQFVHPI
# Procedure, shortened: as §1
# ETV7 = target: T10, ETV7 (Homo sapiens, UniProt Q9Y603 1-341); conditions: protein: recombinant; tags: N-terminal GST; dsDNA, one strand shown
# T10 sequence: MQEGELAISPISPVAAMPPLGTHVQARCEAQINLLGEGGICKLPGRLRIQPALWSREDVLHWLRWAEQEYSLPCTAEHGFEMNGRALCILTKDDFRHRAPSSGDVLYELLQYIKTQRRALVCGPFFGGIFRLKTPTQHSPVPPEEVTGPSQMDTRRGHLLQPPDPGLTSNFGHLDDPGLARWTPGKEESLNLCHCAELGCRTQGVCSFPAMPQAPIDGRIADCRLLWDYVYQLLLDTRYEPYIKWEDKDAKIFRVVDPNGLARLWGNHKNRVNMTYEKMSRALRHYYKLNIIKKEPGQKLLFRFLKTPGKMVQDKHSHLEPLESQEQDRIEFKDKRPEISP
# Procedure, shortened: as §1
# ELF5 = target: T11, ELF5 (Homo sapiens, UniProt Q9UKW6-2 1-255); conditions: protein: recombinant; tags: N-terminal GST; dsDNA, one strand shown
# T11 sequence: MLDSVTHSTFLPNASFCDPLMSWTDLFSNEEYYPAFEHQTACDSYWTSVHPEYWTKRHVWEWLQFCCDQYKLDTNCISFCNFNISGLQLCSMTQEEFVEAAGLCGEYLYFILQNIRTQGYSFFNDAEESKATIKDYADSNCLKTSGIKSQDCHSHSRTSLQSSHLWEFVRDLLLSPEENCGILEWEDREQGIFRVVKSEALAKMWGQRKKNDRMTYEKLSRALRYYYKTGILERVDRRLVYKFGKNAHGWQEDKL
# Procedure, shortened: as §1
# ETV3 = target: T12, ETV3 (Homo sapiens, UniProt P41162-2 1-143); conditions: protein: recombinant; tags: N-terminal GST; dsDNA, one strand shown
# T12 sequence: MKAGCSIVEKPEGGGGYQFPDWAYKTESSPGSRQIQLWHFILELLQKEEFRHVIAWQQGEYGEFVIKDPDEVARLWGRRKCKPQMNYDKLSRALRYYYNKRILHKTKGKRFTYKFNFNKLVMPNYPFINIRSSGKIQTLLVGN
# Procedure, shortened: as §1
# ETV6 = ETV6 (Homo sapiens, UniProt P41212 1-452); conditions: protein: recombinant; tags: N-terminal GST; dsDNA, one strand shown
# ETV6, sequence (P41212 whole entry): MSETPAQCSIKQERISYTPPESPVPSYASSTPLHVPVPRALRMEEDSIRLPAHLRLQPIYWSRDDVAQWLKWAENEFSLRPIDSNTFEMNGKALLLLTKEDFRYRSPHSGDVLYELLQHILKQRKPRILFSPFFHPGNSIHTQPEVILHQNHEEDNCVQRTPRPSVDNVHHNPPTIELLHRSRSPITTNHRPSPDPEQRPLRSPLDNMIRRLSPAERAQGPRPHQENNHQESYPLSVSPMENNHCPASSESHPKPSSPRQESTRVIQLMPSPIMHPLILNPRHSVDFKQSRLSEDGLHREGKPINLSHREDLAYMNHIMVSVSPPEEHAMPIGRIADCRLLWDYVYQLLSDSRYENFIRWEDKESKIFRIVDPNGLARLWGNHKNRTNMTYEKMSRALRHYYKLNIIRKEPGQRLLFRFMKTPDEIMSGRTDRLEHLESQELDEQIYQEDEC
# Procedure, shortened: as §1
sequence,measurement,setting,value
TTTGAA,binding signal,FEV,"1.13 fold enrichment (6-mer frequency, TF over GST control)"
same,binding signal,ETV5,"1.26 fold enrichment (6-mer frequency, TF over GST control)"
same,binding signal,HSF1,"1.24 fold enrichment (6-mer frequency, TF over GST control)"
same,binding signal,SPIC,"1.24 fold enrichment (6-mer frequency, TF over GST control)"
same,binding signal,ELF4,"1.32 fold enrichment (6-mer frequency, TF over GST control)"
same,binding signal,ELK4,"1.34 fold enrichment (6-mer frequency, TF over GST control)"
same,binding signal,ETV2,"1.38 fold enrichment (6-mer frequency, TF over GST control)"
same,binding signal,ELF3,"1.3 fold enrichment (6-mer frequency, TF over GST control)"
same,binding signal,CRX,"1.28 fold enrichment (6-mer frequency, TF over GST control)"
same,binding signal,ETV1,"1.19 fold enrichment (6-mer frequency, TF over GST control)"
same,binding signal,ERF,"1.11 fold enrichment (6-mer frequency, TF over GST control)"
same,binding signal,ETV3L,"1.19 fold enrichment (6-mer frequency, TF over GST control)"
same,binding signal,ETS2,"1.23 fold enrichment (6-mer frequency, TF over GST control)"
same,binding signal,SPDEF,"1.15 fold enrichment (6-mer frequency, TF over GST control)"
same,binding signal,ETV7,"1.17 fold enrichment (6-mer frequency, TF over GST control)"
same,binding signal,ELF5,"1.1 fold enrichment (6-mer frequency, TF over GST control)"
same,binding signal,ETV3,"1.22 fold enrichment (6-mer frequency, TF over GST control)"
same,binding signal,ETV6,"1.23 fold enrichment (6-mer frequency, TF over GST control)"
